Only some compounds are listed: those with a hit (about 11% of all), similar ones and a draw of the others.
ALDH1A1 inh: qHTS Assay for Inhibitors of Aldehyde Dehydrogenase 1 (ALDH1A1); Purified ALDH1A1, NADH fluorescence, propionaldehyde substrate; Potency, µM (top dose mostly 75.3 µM), without a hit: at the highest dose activity, negative = inhibition, hits mostly inhibitors; 220,000 compounds, 7.3% hits; active = well fitted inhibition curve with a large enough effect, not every such curve was filed as active; inconclusive = small, poorly fitted or top-dose-only effect, or another doubt; inactive = no such curve, though single readings can be large or run the other way;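 also: potency is read from the fitted curve at half-maximal effect; plate controls were no enzyme wells and a reference inhibitor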
Target sequence (P00352 whole entry, looked up): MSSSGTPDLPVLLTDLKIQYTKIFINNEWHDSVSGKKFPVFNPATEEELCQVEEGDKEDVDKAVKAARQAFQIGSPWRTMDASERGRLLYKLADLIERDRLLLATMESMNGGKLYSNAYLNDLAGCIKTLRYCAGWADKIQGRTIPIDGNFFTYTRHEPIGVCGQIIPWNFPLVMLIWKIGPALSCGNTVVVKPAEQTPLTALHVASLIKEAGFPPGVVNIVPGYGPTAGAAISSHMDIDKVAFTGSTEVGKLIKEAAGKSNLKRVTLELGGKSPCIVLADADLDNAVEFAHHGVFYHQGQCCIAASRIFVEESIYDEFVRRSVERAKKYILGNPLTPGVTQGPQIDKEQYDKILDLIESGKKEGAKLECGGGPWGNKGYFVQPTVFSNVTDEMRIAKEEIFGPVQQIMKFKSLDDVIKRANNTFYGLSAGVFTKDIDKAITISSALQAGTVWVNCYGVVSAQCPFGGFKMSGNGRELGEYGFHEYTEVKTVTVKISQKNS
PNC assembly inh: High Content Assay for Compounds that inhibit the Assembly of the Perinucleolar Compartment; PC3M PTB-GFP, PNC prevalence imaging, 16 h; hits give low values; activity change (PNC), negative = inhibition, % at 10 µM; 140,000 compounds, 3.1% hits; AID 2417, 2010;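 active = readout at or below -70, meaning at least 70% loss of cells showing the perinucleolar compartment, a nuclear body marking cancer cells; inconclusive = readout between -30 and a set limit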;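 also: plate controls were DMSO wells for no effect and camptothecin positive control wells for full effect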
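PC3M cells stably expressing PTB-GFP, 750–1000 cells/well, treated 16 h at 37 °C with compound (23 nl of library stock), in duplicate. After paraformaldehyde fixation and Hoechst stain, imaged at 20x; PNC prevalence scored by image analysis.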
HTT cytoprotect: qHTS Multiplex Assay to Identify Dual Action Probes in a Cell Model of Huntington: Cytoprotection (ATP); PC12 HTT-Q103 induced, cytoprotection, ATP luminescence, 40 h; Potency, µM (series often up to 56.4 µM), without a hit: cytoprotection (ATP increase), usual class: activators; 230,000 compounds, 0.14% hits; also: potency is read from the fitted curve at half-maximal effect; % of control where 0% means no effect; nearly all actives have a fitted effect of over 45% in size
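PC12 cells with ecdysone-inducible HTT exon 1 Q103-GFP, induced with 100 nM tebufenozide and co-treated with library compounds in a dose series (1536-well, 1500 cells/well). Cytoprotection read as ATP content by ATPlite luminescence.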
HPGD inh: qHTS Assay for Inhibitors of HPGD (15-Hydroxyprostaglandin Dehydrogenase). 15-hydroxyprostaglandin dehydrogenase [NAD(+)] (Homo sapiens), P15428. purified HPGD, NADH fluorescence kinetic, PGE2 substrate. Potency, µM, without a hit: top-dose activity change, negative = inhibition, most hits filed as inhibitors. 150,000 compounds, 4.3% hits; active = well fitted inhibition curve with a large enough effect, not every such curve was filed as active; inconclusive = small, poorly fitted or top-dose-only effect, or another doubt; inactive = no such curve, though single readings can be large or run the other way; also: potency is read from the fitted curve at half-maximal effect; % is scaled to controls: 0 for no effect and ±100 for the full control effect
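20 nM HPGD preincubated 15 min at room temperature with compound in 50 mM Tris-HCl pH 8, 0.01% Tween 20. Started with 1 mM NAD+ and 30 uM prostaglandin E2; NADH fluorescence (360/450 nm) read 5 times over 30-s intervals, last minus first.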
GoLoco inh red: qHTS Assay for Inhibitors of RGS12 GoLoco Motif Activity (Red Fluorophore). Guanine nucleotide-binding protein G(i) subunit alpha-1 (Homo sapiens), P63096. Gai1:RGS12 GoLoco peptide FP, rhodamine, 10 min. Potency, µM (top dose mostly 61.6 µM), for inactives: at the highest dose activity, negative = inhibition, actives largely listed as inhibitors. 230,000 compounds, 0.44% hits. AID 880, 2007; active = well fitted inhibition curve with a large enough effect, not every such curve was filed as active; inactive = no such curve, though single readings can be large or run the other way; also: potency is read from the fitted curve at half-maximal effect; % is scaled to controls: 0 for no effect and ±100 for the full control effect; nearly all actives have a fitted effect of over 30% in size
HTT aggregate: qHTS Multiplex Assay to Identify Dual Action Probes in a Cell Model of Huntington: Aggregate Formation (GFP). PC12 HttQ103-GFP aggregates, Acumen cytometry, 40 h. 220,000 compounds, 1.1% hits. Potency, µM (highest dose often 46.1 µM), for inactives: at the top dose activity change, negative = inhibition, hits mostly inhibitors; also: potency is read from the fitted curve at half-maximal effect; % is scaled to controls: 0 for no effect and ±100 for the full control effect; nearly all actives have a fitted effect of over 60% in size
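Read-out: GFP aggregate count by laser scanning cytometer (488 nm excitation, 500-530 nm emission, 1–25 µm objects >6 SD above background). Cells: PC12, inducible HTTex1-Q103-GFP, 100 nM tebufenozide; compounds titrated.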
* hit, by the source's call; u = inconclusive; x = not tested or not shown; [ ] = dose if it differs, or a comment. Unless noted, calls follow the shape of the dose curve; as a rule, active = well fitted curve in the direction sought with a large enough effect; inconclusive = small, poorly fitted or top-dose-only effect, or another doubt; inactive = no such curve, though single readings can be large; an effect the other way counts as inactive or inconclusive.

SMILES | ALDH1A1 inh | PNC assembly inh | HTT cytoprotect | HPGD inh | GoLoco inh red | HTT aggregate
O=C(CSc1nnnn1C1CCCCC1)N1CCCC1 | u | -30 | 12% | x | x | 0%
S=c1[nH]nc(Cc2cccc3ccccc23)n1-c1ccccc1 | u | 41 | 9% | 14µM* | -4% | -14%
CCCCC/C=C\C/C=C\C/C=C\C/C=C\CCCCCC(=O)NCC(=O)O | -3% | x | 15% | -19% | 2% | x
Cc1noc2ncnc(Sc3ccccc3Cl)c12 | -16% | -24 | -83% | -11% | -8% | 5µM*
CN(C)CCCc1cc(C(=O)Nc2ccc(-c3ccncc3)cc2)ccc1O | u | x | u | -25% | 6% | x
CCc1ccc(NC(=O)c2ccc(OC)c([N+](=O)[O-])c2)cc1 | 11µM* | -4 | -6%[10 µM] | -19% | 7% | 11%
Cc1ccccc1N1CC(=O)N(c2ccccc2C)CC1=O | 5% | 7 | -7% | -5% | -6% | 13%[9.22 µM]
NC(=O)c1ncn([C@@H]2O[C@@H](CO)[C@@H](O)[C@H]2O)c1O | x | x | -7%[1.9 µM] | x | x | x
COc1ccc(OC)c(NC(=O)c2c(NC(=O)CCC(=O)O)sc3c2CCCCC3)c1 | -10% | 47 | x | -1% | 10% | u
COC(=O)C1=C(C)NC(=O)/C1=C\c1cc(C)n(-c2c(C)cccc2C)c1C | 18µM* | 28 | -43% | -6% | 10% | -10%
CCN(CC)c1ccc(C=C2C(=O)OC(c3ccccc3)OC2=O)cc1 (centres undefined) | 0.28µM* | x | -6% | x | 3% | 22%
O=C(CC(c1ccccc1)c1ccccc1O)N1CCCC1 (centres undefined) | -1% | -88* | 13% | 1.8µM* | -13% | 2%
CCN1C(=O)[C@H]2[C@H]3[C@H](O)[C@H](O)C/C(=N/OCC(C)C)[C@H]3CC[C@@H]2C1=O | 0%[13.5 µM] | x | -33%[10 µM] | x | x | x
CCOC(=O)c1ccc(NS(=O)(=O)c2cc(-c3nnnn3C(C)C)ccc2OC)cc1 | 2.8µM* | 1 | -17%[0.074 µM] | -22% | -1% | 13%
O=C(O)c1ccccc1-c1c2cc(Br)c(=O)c(Br)c-2oc2c(Br)c(O)c(Br)cc12 | x | x | -23% | x | x | 10µM*
COC(=O)c1cc(C(=O)Nc2nnc(CC(C)(C)C)s2)cc([N+](=O)[O-])c1 | 25µM* | -8 | 21%[10 µM] | 16µM* | 10% | -11%
COCCCn1c(SCC(=O)Nc2sc3c(c2C#N)CCCC3)nnc1-c1ccncc1 | 20µM* | 0 | 15%[10 µM] | u | 8% | 1%
CC[C@H](C)[C@@H](NC(=O)O[C@H]1C(=O)c2ccc(OC)cc2O[C@@H]1c1ccc2c(c1)OCO2)C(=O)OC | 2% | x | -27% | 0% | 1% | x
CCOc1ccccc1NC(=O)COC(=O)CC(NC(N)=O)c1ccc(Cl)cc1 (centres undefined) | -5% | x | 4%[10 µM] | x | -1% | 0%
Cc1cc(=O)oc2cc(OCC(=O)N3c4ccccc4CC3C)ccc12 (centres undefined) | u | -85* | -84% | u | 10% | 20%
Cn1cccc1Cc1nnc(SCC(=O)Nc2ccc(Cl)cc2)n1-c1ccc(F)cc1 | u | u | -12% | -11% | 9% | 5%
CO[C@@H](CCO)C[C@H]1O[C@H](C(=O)OC(C)C)CC[C@@H]1C | 16% | x | 9% | -11% | 21% | x
Cc1cccc(N2C(=O)CC(SC(=Nc3ccccc3)Nc3ccccc3)C2=O)c1 (centres undefined) | -8% | 1 | x | -10% | 4% | 3.2µM*
CC1CC(OCC(O)C[N+]2(C)CCOCC2)CC(C)(C)C1 (centres undefined) | 6% | x | -20% | x | 2.2µM* | -1%

Screening results (PubChem BioAssay)
